CYP2C9 inh = blockers of cytochrome P450 2C9 activity – biochemical, luminescence, ADME assay, primary screen | P11712 | CYP2C9 Supersomes, luciferin-H conversion | inhibition, % at 5 µM | 20% of 96,000 active;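 active means blocking of liver enzyme CYP2C9 beyond about 50% at 5 µM, limit read from the data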
CYP2C9 activ = human CYP2C9 activators, primary screen, biochemical, luminescence; recombinant CYP2C9, luciferin-H conversion; active compounds read high; factor 1 = untreated enzyme, 0 = blocked; 1.4% of 96,000 active; activation factor at 5 µM;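 active means activation factor of 2 or more for CYP2C9 at a 5 µM dose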;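 further: 0 = sulfaphenazole-blocked wells and 1 = vehicle-only wells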
CYP2C19 act = human CYP2C19 activators, primary screen, biochemical, luminescence | activation factor at 5 µM | recombinant CYP2C19, luciferin-H EGE luminescence; active compounds read high; 0 = fully inhibited enzyme, 1 = untreated enzyme | Cytochrome P450 2C19 (Homo sapiens), P33261 | 96,000 tested, under 10 active;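 active means activation factor of at least 2 at 5 µM in the primary screen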;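 further: 0 = wells with 2.5 mM tranylcypromine and 1 = vehicle-only wells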
Target sequence (P33261 whole entry, looked up): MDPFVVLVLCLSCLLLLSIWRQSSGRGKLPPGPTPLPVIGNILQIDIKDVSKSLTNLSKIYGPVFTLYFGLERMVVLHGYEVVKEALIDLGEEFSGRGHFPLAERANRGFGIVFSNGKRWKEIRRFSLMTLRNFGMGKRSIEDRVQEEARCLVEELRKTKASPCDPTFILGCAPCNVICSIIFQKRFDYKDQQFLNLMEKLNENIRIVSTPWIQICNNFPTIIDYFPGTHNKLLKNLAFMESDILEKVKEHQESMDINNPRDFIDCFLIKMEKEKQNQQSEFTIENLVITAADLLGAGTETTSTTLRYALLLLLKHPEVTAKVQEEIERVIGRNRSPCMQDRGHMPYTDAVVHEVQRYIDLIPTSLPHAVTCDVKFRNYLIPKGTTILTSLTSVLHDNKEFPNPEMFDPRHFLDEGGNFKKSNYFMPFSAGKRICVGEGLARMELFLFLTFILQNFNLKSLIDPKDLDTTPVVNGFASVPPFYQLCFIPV
CYP2C19 inhib = blockers of cytochrome P450 2C19 activity – biochemical, luminescence, ADME assay, primary screen | inhibition, % at 5 µM | CYP2C19 Supersomes, luciferin-H EGE luminescence, 30 min | P33261 | 21% of 96,000 active;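 active means CYP2C19 inhibition above a set limit at 5 µM in the primary screen, cut at about 50% in these data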;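 further: plate controls were negative control wells for no effect and 2.5 mM tranylcypromine positive control for full effect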
PostGolgi ctrl = growth inhibition of yeast control strain, primary screen, counter-screen for post-Golgi transport modulator project. efflux-deficient yeast background strain, growth absorbance A615, 16 h. inhibition, % at 10 µM. 5% of 98,000 active. AID 738, 2007
PostGolgi yeast = phenotypic screen on post-Golgi transport, primary screen | 0.9% of 98,000 active | post-Golgi transport phenotypic cell assay | AID 739, 2007 | inhibition, % at 10 µM;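 further: yeast cells grown in 1536-well plates; yeast grown about 18 h at 30C before absorbance read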
* marks the source's active call; other numbers are inactive results; . = not tested or not shown. Only some compounds are listed: those with a hit (about 32% of all), similar ones and a draw of the others. Unless noted, no stated cut-off is given here; in the data, active means inhibition above about 30%; inactive means the rest.

SMILES	CYP2C9 inh	CYP2C9 activ	CYP2C19 act	CYP2C19 inhib	PostGolgi ctrl	PostGolgi yeast
COCCn1nnnc1C(c1ccccc1OC)N1CCN(c2ccccc2)CC1 (stereo not drawn)	10.5	0.9	0.7	33.6	3.1	-2.4
COc1cccc(/C=N/n2c(C)nc3ccccc32)c1OC	68.5*	0.3	0.6	39.4	19.5	14.2
COc1ccc(-c2noc(CSc3ccccc3)n2)cc1OC	20.9	0.8	0.7	31.1	18.4	19.0
CC(=O)Nc1ccc(S(=O)(=O)NC2(C(F)(F)F)C(=O)Nc3c2c(=O)n(C)c(=O)n3C)cc1 (stereo not drawn)	-7.2	1.1	0.7	26.2	12.4	2.7
CCC(=O)N1CCN(c2ccccc2NC(=O)COc2cc(C)ccc2C(C)C)CC1	96.2*	0	0.1	93.3*	22.2	-5.2
CCOc1ccc(C(=O)/C=C/c2cn(CN3CCN(C)CC3)c3ccccc23)cc1	64.2*	0.4	0.4	61.6*	32.5*	-1.8
COc1cc(OC)c(OC)cc1CNCCNC(=O)c1nonc1N	-3.4	1	0.8	19.7	-3.2	3.1
Cn1c(-c2cccc(Br)c2)cnc1NCc1cccnc1	64.3*	0.4	0.2	77.2*	-0.3	0.4
O=C(Nc1cccc2ccccc12)c1nn(C23CC4CC(CC(C4)C2)C3)cc1[N+](=O)[O-]	-10.2	1.1	0.9	6.0	84.7*	46.7*
CCOc1ccc(NC(=O)C/C(N)=N/O)cc1	-27.8	1.3	1.2	-21.4	-4.0	35.2*
Cc1cccn2cc(-c3ccc(F)cc3)nc12	38.1	0.6	0.3	67.0*	-2.5	-5.9
CCN(CC)C(=O)COc1ccc(-c2ccccc2)cc1	16.9	0.8	0.6	40.0	20.6	-4.2
[O-]C1=N/[N+](=C/c2ccccc2Cl)CC1	-34.5	1.3	1.2	-19.1	4.9	19.3
CCOc1ccc(NS(=O)(=O)c2ccc3[nH]cc(C(=O)NC(C)CC)c(=O)c3c2)cc1 (stereo not drawn)	.	.	.	.	1.6	8.2
CC(C)Cc1ccc(C(C)C(=O)Nc2nccs2)cc1 (stereo not drawn)	67.9*	0.3	0.5	51.3*	-7.1	12.3
Cc1c(C(=O)OCc2ccccc2)[nH]c2c1C(=O)CC(c1ccco1)C2 (stereo not drawn)	88.7*	0.1	0.5	46.8	11.0	4.5
Cn1c(N2CCOCC2)nc2c1c(=O)n(Cc1ccc(Cl)c(Cl)c1)c(=O)n2C	26.1	0.7	0.8	15.0	40.2*	-9.9
CN(Cc1cccs1)C(=O)COc1ccc(-c2nnco2)cc1	31.3	0.7	0.3	74.7*	19.1	5.0
CC(C)(Oc1ccc(Cl)cc1)C(=O)OCC(=O)N1CCCC1	10.4	0.9	0.7	28.4	7.3	3.3
Cc1cc(C)c2cc(CN(CCO)C(c3nnnn3Cc3ccc(F)cc3)C(C)C)c(=O)[nH]c2c1 (stereo not drawn)	92.6*	0.1	0.2	75.7*	11.4	-4.8
O=C(Nc1ccc2c(c1)OCO2)C(c1ccc(Cl)cc1)N1CCN(C(=O)c2ccco2)CC1 (stereo not drawn)	94.7*	0.1	0.3	75.0*	12.3	7.3
Cc1ccc(CS(=O)(=O)CCC(=O)NCCCN2CCCC2=O)cc1	-4.7	1	1.1	-6.9	2.9	-5.5
O=C(Nc1cccnc1)C1CCN(S(=O)(=O)c2cccc3nonc23)CC1	28.0	0.7	0.9	14.6	7.0	-8.8
O=C(CNC(=O)C1CCCCC1)Nc1cc(Cl)cc(Cl)c1	25.0	0.8	0.4	60.8*	12.9	-6.0
CC(C)N(CCc1ccncc1)C(=O)Nc1ccc(F)cc1	86.9*	0.1	0	97.0*	-6.2	-3.9
SMILES	CYP2C9 inh	CYP2C9 activ	CYP2C19 act	CYP2C19 inhib	PostGolgi ctrl	PostGolgi yeast
COc1cc(C(=S)N2CCCC2)ccc1O	-61.3	1.6	0.1	88.4*	3.1	15.1
CCc1noc(N)c1C(=O)Nc1ccc(F)c(Cl)c1	14.1	0.9	0.8	21.5	-1.1	-2.9
Fc1ccc(C(CCCn2nnc(-c3cccnc3)n2)c2ccc(F)cc2)cc1	58.7*	0.4	0.4	58.7*	15.4	-8.1
Cc1ccc(-c2noc(CN3C(C)CCCC3C)n2)cc1 (stereo not drawn)	35.8	0.6	0.5	50.9*	1.9	-2.5
NC(=O)NCc1ccc(Cl)cc1	-4.9	1	1.1	-12.7	-0.9	-9.4
CCCC(=O)Nc1ccc2oc(-c3ccncc3)nc2c1	78.4*	0.2	0.4	56.1*	13.4	14.6
Cc1ccc(NS(=O)(=O)c2cc(C(=O)N3CCOCC3)ccc2C)cc1C	7.5	0.9	0.7	25.6	-5.1	-4.9
CC(C)CCNC(=O)c1ccc2c(c1)ncn2C1CCCCC1	33.1	0.7	0.9	12.8	-4.0	-0.8
CC1CCN(S(=O)(=O)c2cc(Br)cc(C(=O)NC3=NCCS3)c2)CC1	45.0	0.6	0.3	67.8*	25.1	1.0
O=C(CCN1c2ccccc2Sc2ccccc21)OCC(=O)N1CCN(C(=O)c2ccco2)CC1	49.6	0.5	0.8	18.8	13.1	-5.9
COc1ccc(Cn2nnnc2C(CC(C)C)N2CCN(c3ccccc3)CC2)cc1 (stereo not drawn)	64.9*	0.4	0.3	74.5*	63.2*	14.4
O=C(NCc1ccco1)Nc1ccc2nsnc2c1	40.2	0.6	1	3.5	10.8	-6.3
Cc1ccc(S(=O)(=O)NCCc2ccc(S(N)(=O)=O)cc2)cc1	48.2	0.5	0.9	13.3	12.2	5.7
Cc1occc1-c1nnc(SCC(=O)c2ccc(Cl)cc2)n1C	47.6	0.5	0.1	85.1*	-0.6	-1.1
CCN(Cc1cc2cc(OC)ccc2[nH]c1=O)C(=O)Cc1ccc(OC)cc1	19.1	0.8	0.6	42.7	-4.3	2.1
CCOC(=O)CC(=O)CSc1nc2sc(C)cc2c(=O)n1Cc1ccco1	43.2	0.6	0.9	12.0	21.6	-4.9
CN(CCCNC(=O)c1cccn2c(=O)c3ccccc3nc12)Cc1ccccc1	26.1	0.7	0.6	38.2	-0.5	9.1
O=C(CSc1nncn1-c1ccccc1)NCc1cccs1	12.9	0.9	0.7	26.7	0.9	-2.4
Cc1noc(C)c1CSc1nc2ccccc2[nH]1	26.2	0.7	0.6	37.0	4.3	4.1
COC(=O)CN(Cc1ccco1)S(=O)(=O)c1ccccc1	46.4	0.5	0.6	44.6	4.8	-6.2
CCn1c(-c2cc3c(C(F)(F)F)nn(C)c3s2)n[nH]c1=S	21.6	0.8	0.7	31.3	40.6*	4.4
COC(=O)c1ccccc1NC(=O)N1CCN(C/C=C/c2ccccc2)CC1	47.1	0.5	0.8	23.5	11.2	9.9
